# Source: PubChem
# KB-3-1 tox: KB-3-1 parental cell cytotoxicity; KB-3-1 viability, CellTiter-Glo ATP luminescence, 72 h; Potency, µM (series often up to 46.1 µM), usual class: cytotoxic; 1.4% of 400,000 active; also: % is scaled to controls: 0 for no effect and ±100 for the full control effect; nearly all actives have a fitted effect of over 60% in size
#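 Parental KB-3-1 adenocarcinoma cells in phenol-red-free DMEM with 10% FBS were pin-treated with compounds at several concentrations, incubated 72 h at 37 °C, and viability read by CellTiter-Glo luminescence; concentration-effect curves were fitted after normalization.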
# KB-V1 MDR tox: kills drug-selected multidrug resistant KB-V1 cells | KB-V1 MDR cells viability, CellTiter-Glo, 72 h | Potency, µM (highest dose often 46.1 µM), most hits filed as cytotoxic | 3.4% of 400,000 active; also: % is scaled to controls: 0 for no effect and ±100 for the full control effect; nearly all actives have a fitted effect of over 60% in size
#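 KB-V1 MDR subline cells in DMEM (phenol-red free, 10% FBS) exposed to compounds in qHTS concentration series for 72 h at 37 degrees C. Viability read by CellTiter-Glo luminescence; concentration-effect curves fitted after normalization and correction.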
# MCF10A rereplic: inducers of DNA re-replication in MCF 10A breast cells; MCF 10A DNA re-replication, Hoechst nuclear intensity, 48 h; Potency, µM (top dose mostly 46.1 µM), for inactives: top-dose activity, positive = re-replication, hits mostly activators; 2.9% of 350,000 active; also: % of control where 0% means no effect; nearly all actives have a fitted effect of over 50% in size
# ELG1 DNA repair: ELG1-dependent DNA repair inhibition | AID 504467 | 2.3% of 330,000 active | HEK293T ELG1-luciferase reporter, luminescence, 16 h; DNA damage induced by 5-fluorouridine | Potency, µM (series often up to 46.1 µM), for the others: at the top dose activity change, negative = inhibition, most hits filed as inhibitors; also: % is scaled to controls: 0 for no effect and ±100 for the full control effect; nearly all actives have a fitted effect of over 55% in size
#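 Overnight (16 hr) co-exposure of 2,000 cells/well to 5-fluorouridine and compound at 37 °C preceded detection. Luciferase was quantified via ONE-Glo luminescence; loss of signal denotes inhibition.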
# SW480 rereplic: inducers of DNA re-replication in SW480 colon cancer cells | SW480 DNA re-replication, Hoechst DNA content imaging, 48 h | Potency, µM (doses to about 46.1 µM), without a hit: at the top dose re-replication activation, usual class: activators | 1.8% of 340,000 active | AID 624297; also: % of control where 0% means no effect; nearly all actives have a fitted effect of over 55% in size
#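 SW480 cells exposed to compounds for 48 hr at 37 C, 5% CO2, then Hoechst-stained 40 min. Nuclear DNA content imaged by fluorescence scanning (405 nm excitation, 500-530 nm emission); re-replication scored as increased high-intensity nuclei.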
# Numbers without * were called inactive; i = inactive; u = inconclusive; x = no result given; ! = not confirmed by another sample. The list is not random: actives were taken first. Their share in the collection is about 8.1%. Calls follow the shape of the dose curve; as a rule, active = well fitted curve in the direction sought with a large enough effect; inconclusive = small, poorly fitted or top-dose-only effect, or another doubt; inactive = no such curve, though single readings can be large; an effect the other way counts as inactive or inconclusive. Potency is read from the fitted curve at half-maximal effect.
SMILES,KB-3-1 tox,KB-V1 MDR tox,MCF10A rereplic,ELG1 DNA repair,SW480 rereplic
COC(=O)C1=C(c2ccc(F)cc2F)C[C@@H]2CC[C@H]1N2C(=O)NCc1ccco1,i,i,2.5%,u,-0.8%
Cc1ccc(C2C(=O)NC(=O)NC2=O)cc1,i,i,-1.9%,x,18.4µM*
COc1cc(/C=C/c2nc3ccccc3c(=O)n2-c2ccc(O)cc2)ccc1O,u,u,20.6µM*,16.4µM*,u
COc1ccc2c(c1OC)CN1CCc3cc4c(cc3C1C2)OCO4 (stereo not given),u,i,8.6%,-7.6%,7.7%
Cc1ccc(S(=O)(=O)N2Cc3cc(-c4cccc(F)c4)ccc3-n3nncc3C2)cc1,i,i,x,x,x
CNC(C)[C@@H](O)c1ccc(O)cc1 (stereo not given in full),x,x,-3.4%,x,-0.1%
Cc1ccccc1Cn1cccc(C(=O)Nc2nc3ccccc3s2)c1=O,i,i,x,x,x
COc1ccc(NC(=O)Nc2cccc3c2O[C@H](CN(C)C(=O)NC2CCCCC2)[C@@H](C)CN([C@H](C)CO)C3=O)cc1,i,i,-6.0%,-15.6%,-22.5%
CCOc1cc2c(cc1OCC)-n1cccc1C(c1ccc(C(C)C)cc1)NC2 (stereo not given),u,u,18.4µM*,u,u
COc1ccccc1N1CCN(Cc2cc(C)c(C)cc2O)CC1,i,u,u,u,4.3%
COC(=O)c1ccc(NC(=O)CSc2nc3ccc(N4C(=O)C5C6C=CC(C6)C5C4=O)cc3s2)cc1 (stereo not given),20.6µM*,20.6µM*,u,13µM*,0.4%
Cc1cc(OCC(=O)N2CCN(CC(=O)N3CCOCC3)CC2)c(C(C)C)cc1Cl,i,i,26.3%,2.4%,1.8%
CCOC(=O)[C@]12Cc3cc(OC)ccc3[C@H]1N(CC(=O)OC)C(=O)c1ccccc12,i,i,x,x,x
COC1/C=C/C=C(\C)Cc2cc(O)c(Cl)c(c2)N(C)C(=O)CC(OC(=O)C(C)C)C2(C)OC2C(C)C2CC1(O)NC(=O)O2 (stereo not given),u,0.731µM*,u,x,u
CCCCCn1c(=O)c(C(=O)Nc2ccccc2S(N)(=O)=O)c(O)c2ccccc21,10.3µM*,u,4.11µM*,u,3.66µM*
c1ccc(OCc2ccc(CCCN3CCOCC3)cc2)cc1,i,i,23.7µM*!,u,2.6%
CC(C)OC(=O)c1c(N)n(Cc2ccco2)c2nc3ccccc3nc12,i,i,-3.7%,8.4%,15.1%
COc1ccc(CN2CCNCC2)c(OC)c1OC,i,i,-0.2%,10.7%,-39.2%
CCC(=Nc1ccc(Cc2ccncc2)cc1)c1c(O)n(C)c(=O)n(C)c1=O,i,i,-0.7%,7.31µM*,-1.8%
CCN(CC)c1ccc(CNCCc2ccccc2F)cc1,u,20.6µM*,u,u,7.3%
Clc1cccc(/C=N\Nc2nccs2)c1,i,u,5.8µM*,u,-1.9%
O=S(=O)(O)C(=Cc1ccccc1)c1ccccc1 (tested in a mixture with another compound),i,i,-0.9%,x,-5.5%
C[C@H]1[C@@H](OS(=O)(=O)O)C[C@@H]2C[C@H]([C@@H](O)c3cc(=O)[nH]c(=O)[nH]3)NC3=NC[C@H]1N32,1.03µM*,2.06µM*,u,x,u
CCOC(=O)C(=CNc1ccc(C(O)(C(=O)OCC)C(F)(F)F)cc1C)C(=O)OCC (stereo not given),i,u,u,18.4µM*,-5.0%
O=C(O)CCCC[C@@H]1SC[C@@H]2NC(=O)N[C@@H]21,i,i,-4.4%,x,3.1%
CNc1ccc2nc3ccccc3[n+](C)c2c1,i,u,1.2%,1.64µM*,u
Cc1ccc(NC(=O)N(Cc2ccc3c(c2)OCO3)C2CCN(Cc3ccccc3)CC2)cc1Cl,u,i,x,x,x
Nc1c(C(=O)NC2CCCC2)c2nc3ccccc3nc2n1CC1CCCO1 (stereo not given),i,i,7.31µM*,14.6µM*,14.6µM*
COc1ccc(/C=C/C(=O)c2c(O)n(CCC3=CCCCC3)c(=O)[nH]c2=O)cc1,20.6µM*,10.3µM*,7.31µM*,u,-1.3%
